Data published in PubChem BioAssay.

Test system: XIP peptide (Xip251-270) binding
Assay: XIP fragment 251-270 binding compounds – biochemical, small-molecule microarray, fluorescence 635/667 nm, 0.1 µg/mL protein, primary screen (AID 1182)
Details: fluorescent protein binding, 635 nm, higher = more signal, called active from +8 up or from −8 down

Composite z-score, inactive:
C=C(CCCC)C(=O)CC[C@H](OC(C)=O)c1ccccc1OCCO 0.551, O=C1O[C@H](c2ccccc2)[C@H](c2ccccc2)N2[C@H]1[C@@H](C(=O)N1CCN(c3ncccn3)CC1)[C@]1(C(=O)Nc3ccccc31)[C@H]2c1ccc(O)cc1 0.0016, CO[C@H]1O[C@H](CO)[C@@H](OC(=O)Nc2ccccc2)[C@@H]2OC(=O)[C@H](Cc3ccccc3)C/C=C/C[C@@H](Cc3ccccc3)C(=O)O[C@@H]12 1.5, C=CCNC(=O)[C@@H]1[C@H]2C(=O)O[C@H](c3ccccc3)[C@H](c3ccccc3)N2[C@H](c2ccc(O)cc2)[C@@]12C(=O)Nc1ccc(C#CC3(O)CCCCCC3)cc12 0.237, C=CCC(OC(C)=O)[C@@H]1[C@@H](N(Cc2ccc(-c3cccc(C(F)(F)F)c3)o2)C(=O)Cc2ccc(F)cc2)c2cc(OCCCO)ccc2N1C(=O)c1ccc2ccccc2n1 (stereo not given in full) -0.384, CO[C@H]1O[C@H](CO)[C@@H](OC(=O)Nc2ccc(C(F)(F)F)cc2)[C@H](OC(=O)Nc2ccccc2-c2ccccc2)[C@@H]1OC(=O)Nc1ccccc1-c1ccccc1 1.39, CCCCC(=C=CC[C@H](O)c1ccc(OCCO)cc1)C[C@H](O)c1ccccn1 0.575, NC(=O)[C@@]1(CCS(=O)(=O)c2ccccc2)COC(c2ccc(OCCCO)cc2)=N1 -0.377, CC(=O)NCCCC[C@@H]1NC(=O)[C@@H]2C[C@H](C(=O)NCCCCCC[N+](C)(C)C)[C@H](c3ccc(O)cc3)N2C1=O 0.0817, O=C1C2C=CC(C(O)c3cccc(O)c3)N(Nc3ccccc3F)C2C(=O)N1c1ccccc1 (stereo not given) 1.62, COCCOC(=O)N1C(=O)[C@@]2(c3cc(C#CCCO)ccc31)[C@H](C(=O)N1CCN(c3ncccn3)CC1)[C@H]1C(=O)O[C@H](c3ccccc3)[C@H](c3ccccc3)N1[C@@H]2c1ccc(O)cc1 1.43, COc1cccc(OC)c1C(=O)O[C@H]1[C@@H]2OC(=O)[C@H](Cc3cccc(Br)c3)C/C=C/C[C@@H](Cc3cccc(Br)c3)C(=O)O[C@H]2[C@@H](OC)O[C@@H]1CO 1.02, COc1ccc([Si](C)(C)[C@@H]2[C@@H](CCO)O[C@]3(C(=O)N(Cc4ccccc4)c4ccc(N5C(=O)c6ccccc6Oc6ccccc65)cc43)[C@H]2C)cc1 0.664, CC(C)CNC(=O)[C@@H]1c2ccccc2C(=O)N(CC23CC4CC(CC(C4)C2)C3)[C@H]1c1ccc(CO)cc1 0.41, C=C(COC)/C(=C/C[C@H](OC(=O)c1ccncc1)c1cccc(OCCO)c1)c1cnc2ccccc2c1 4.42, CN1C(=O)C2C=CC(C(O)c3ccc(-c4ccccc4)s3)N(Nc3ccccc3)C2C1=O (stereo not given) 0.844, COc1ccc(NC(=O)O[C@H]2[C@H](OC(=O)Nc3ccc4c(c3)OCO4)[C@H](OC(=O)Nc3ccc4c(c3)OCO4)[C@@H](OC)O[C@@H]2CO)cc1 1.04, C=CCOC(=O)[C@H]1[C@@H]2C(=O)O[C@@H](c3ccccc3)[C@@H](c3ccccc3)N2[C@@H](c2ccc(OCCOC(=O)[C@H]3C[C@H]4C(=O)NCC(=O)N4[C@H]3c3ccc(O)cc3)cc2)[C@]12C(=O)Nc1ccc(I)cc12 -0.256, COCCOC(=O)N1C(=O)[C@@]2(c3cc(C#CC4=CCCCC4)ccc31)[C@H](C(=O)N1CCN(c3ncccn3)CC1)[C@H]1C(=O)O[C@H](c3ccccc3)[C@H](c3ccccc3)N1[C@@H]2c1ccccc1OCCO 0.506, C=C(COC)C(=O)CC[C@@H](OC(C)=O)c1ccc(OCCO)cc1 1.61, O=C1C2C=CC(C(O)c3ccc([N+](=O)[O-])cc3)N(Nc3ccccc3)C2C(=O)N1c1ccccc1 (stereo not given) 0.392, COCCCNC(=O)[C@@H]1c2ccccc2C(=O)N(C2CCCCC2)[C@H]1c1ccc(CO)cc1 -0.209, C=CCN1C(=O)[C@]2(O[C@H](CCO)[C@@H]([Si](C)(C)c3ccc(OC)cc3)[C@@H]2C)c2ccccc21 0.0965, C=CCC(OC(C)=O)[C@@H]1[C@@H](N(Cc2cc3ccccc3o2)C(=O)Cc2ccc(OC)cc2)c2cc(OCCCO)ccc2N1C(=O)Cc1ccc2ccccc2c1 (stereo not given in full) -0.324, CCOC(=O)C1=CCC(c2cc3ccccc3[nH]2)N(S(=O)(=O)c2ccccc2[N+](=O)[O-])C1 (stereo not given) -0.212, COCC1=C([C@H](O)CCc2ccccc2)[C@H](CO)n2c(=O)n(-c3ccccc3)c(=O)n2C1 0.625, C=CCC(OC(C)=O)[C@@H]1[C@@H](N(Cc2ccc(-c3ccccc3)cc2)C(=O)c2cccc3ccccc23)c2cc(OCCCO)ccc2N1C(=O)c1ccc2ccccc2c1 (stereo not given in full) 0.15, Cc1ccc(S[C@]2(C(=O)NCCN3CCOCC3)CC(=O)N(C3CCCCC3)[C@@H]2c2ccc(CO)cc2I)cc1 0.825, CCOC(=O)C[C@H]1[C@H](OC(=O)c2cc3ccccc3oc2=O)[C@@H](NC(=O)C2CCCCC2)c2cc(OCCCO)ccc2N1C(=O)Cc1ccc(OC)cc1 0.0512, CC(=O)n1cc(C(O)C2C=CC3C(=O)N(c4ccccc4)C(=O)C3N2Nc2ccccc2F)c2ccccc21 (stereo not given) 0.0433, NC(=O)NCC#Cc1ccc2c(c1)[C@]1(C(=O)N2)[C@H](C(=O)Nc2nc3ccccc3s2)[C@H]2C(=O)O[C@H](c3ccccc3)[C@H](c3ccccc3)N2[C@@H]1c1ccc(OCCO)cc1 -0.165, [N-]=[N+]=Nc1ccccc1[C@@H]1OC(c2ccc(OCCCO)cc2)=N[C@]1(Cc1ccccc1)C(N)=O 0.0123, NC(=O)NCC#Cc1ccc2c(c1)[C@]1(C(=O)N2)[C@H](C(=O)N2CCCCCCC2)[C@H]2C(=O)O[C@H](c3ccccc3)[C@H](c3ccccc3)N2[C@@H]1c1ccc(O)cc1 0.123, COC(=O)C1=CC(CCCO)=CC(C2CC2)N(Cc2cccc(OC(F)(F)F)c2)C=C1C(=O)OC (stereo not given) 0.737, COCCOC(=O)N1C(=O)[C@@]2(c3cc(C#CC4(O)CCCCCC4)ccc31)[C@H](c1ccc(OCCO)cc1)N1[C@H](c3ccccc3)[C@H](c3ccccc3)OC(=O)[C@H]1[C@@H]2C(=O)N1CCCCCCC1 0.662
